Source: PubChem BioAssay (Tox21)
Inconclusive results are not listed. Calls of active or inactive are those of the source. The call rests on the fitted dose curve; in most records, active means well fitted curve in the direction sought with a large enough effect in the repeat runs; inconclusive means weak or mixed curves; inactive means no such curve, though single readings can be large; an effect the other way counts as inactive or inconclusive.

How the values were obtained:
[1] = Caspase-3/7 induction in CHO-K1 cells by small molecules, qHTS cell viability counter screen (AID 1346979); further: nearly all actives have a fitted effect of over 35% in size; further: potency means the concentration at half of the fitted maximal effect
Outline: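 Seeding: 1,500 CHO-K1 cells/well. Rest: 5hr, 37C. Treatment: compounds in DMSO, 16hr. Read: CellTiter-Fluor, 1hr, fluorescence.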

[2] = Caspase-3/7 induction in CHO-K1 cells by small molecules, qHTS assay (AID 1346980); further: nearly all actives have a fitted effect of over 15% in size
Outline: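 Wild-type CHO-K1 cells exposed to compounds for 17hr at 37 C, 5% CO2. Caspase-3/7 activity then measured by Caspase-Glo 3/7 luminescence after 30min at room temperature.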

[3] = target: Nuclear receptor subfamily 1 group I member 2 (Rattus norvegicus) (UniProt Q9R1A7); test: Rat pregnane X receptor (rPXR) activation by small molecules, qHTS assay (AID 1346983); settings: rPXR luciferase reporter cells, One-Glo luminescence, 24 h; active compounds read high; further: nearly all actives have a fitted effect of over 20% in size
Sequence of Nuclear receptor subfamily 1 group I member 2 (Rattus norvegicus) (Q9R1A7 whole entry, looked up): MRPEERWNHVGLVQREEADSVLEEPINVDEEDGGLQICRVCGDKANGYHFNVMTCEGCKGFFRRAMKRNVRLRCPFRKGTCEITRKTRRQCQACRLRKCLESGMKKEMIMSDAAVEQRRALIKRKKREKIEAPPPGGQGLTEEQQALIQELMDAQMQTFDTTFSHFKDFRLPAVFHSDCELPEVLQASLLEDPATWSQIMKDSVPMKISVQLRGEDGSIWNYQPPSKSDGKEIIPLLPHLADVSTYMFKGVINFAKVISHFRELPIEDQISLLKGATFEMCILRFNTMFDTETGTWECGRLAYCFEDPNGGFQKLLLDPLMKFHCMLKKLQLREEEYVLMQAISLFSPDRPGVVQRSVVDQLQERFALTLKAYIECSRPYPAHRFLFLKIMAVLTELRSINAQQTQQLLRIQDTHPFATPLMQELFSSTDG
Outline: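 Cell-based rPXR activation assay: rPXR cells, 2,000 per well, rested 5hr at 37 C, then exposed to compounds in DMSO for 24 hr at 37 C. Luciferase activity read by One-Glo luminescence after 30 min at room temperature.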

[4] = target: Cytochrome P450 2D6 (Homo sapiens) (UniProt P10635); test: Cytochrome P450 Family 2 Subfamily D Member 6 (CYP2D6) small molecule antagonists: luciferase reporter qHTS assay (AID 1671196); further: nearly all actives have a fitted effect of over 50% in size; further: potency means the concentration at half of the fitted maximal effect; on activity change, negative = inhibition: series mostly up to about 120 µM
Sequence of Cytochrome P450 2D6 (Homo sapiens) (P10635 whole entry, looked up): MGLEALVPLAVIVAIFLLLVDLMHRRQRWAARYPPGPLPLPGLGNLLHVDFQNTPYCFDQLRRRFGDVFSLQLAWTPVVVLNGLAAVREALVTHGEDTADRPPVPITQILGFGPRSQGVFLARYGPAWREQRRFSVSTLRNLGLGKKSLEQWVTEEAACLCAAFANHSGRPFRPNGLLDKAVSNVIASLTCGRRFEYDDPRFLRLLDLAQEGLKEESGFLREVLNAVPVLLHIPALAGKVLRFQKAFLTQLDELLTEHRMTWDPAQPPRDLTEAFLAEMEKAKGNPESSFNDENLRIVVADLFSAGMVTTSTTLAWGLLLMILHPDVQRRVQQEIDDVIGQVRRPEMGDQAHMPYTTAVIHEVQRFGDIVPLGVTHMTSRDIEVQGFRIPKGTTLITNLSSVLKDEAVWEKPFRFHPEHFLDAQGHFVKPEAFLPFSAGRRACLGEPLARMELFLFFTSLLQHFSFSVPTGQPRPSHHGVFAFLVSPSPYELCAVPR
Outline: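 Test chemicals meet CYP2D6 plus proluciferin substrate (10 min, RT); NADPH regenerating solution then drives turnover for 1 h. Detection reagent halts the reaction; luminescence measured after 20 min.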

[5] = Caspase-3/7 induction in HepG2 cells by small molecules, qHTS cell viability counter screen (AID 1346981); further: nearly all actives have a fitted effect of over 30% in size; further: potency means the concentration at half of the fitted maximal effect; on activity change, negative = cytotoxicity: series mostly up to about 92 µM
Outline: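 In this quantitative HTS counter screen, compounds delivered in DMSO were left on unmodified HepG2 cells for 16 hr at 37 C. Viability was then determined fluorometrically with CellTiter-Fluor, in parallel with caspase-3/7 induction in the same wells.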

[6] = target: Nuclear receptor subfamily 1 group I member 2 (Homo sapiens) (UniProt O75469); test: Human pregnane X receptor (PXR) small molecule agonists, qHTS assay (AID 1346982); further: nearly all actives have a fitted effect of over 35% in size; further: potency means the concentration at half of the fitted maximal effect
Sequence of Nuclear receptor subfamily 1 group I member 2 (Homo sapiens) (O75469 whole entry, looked up): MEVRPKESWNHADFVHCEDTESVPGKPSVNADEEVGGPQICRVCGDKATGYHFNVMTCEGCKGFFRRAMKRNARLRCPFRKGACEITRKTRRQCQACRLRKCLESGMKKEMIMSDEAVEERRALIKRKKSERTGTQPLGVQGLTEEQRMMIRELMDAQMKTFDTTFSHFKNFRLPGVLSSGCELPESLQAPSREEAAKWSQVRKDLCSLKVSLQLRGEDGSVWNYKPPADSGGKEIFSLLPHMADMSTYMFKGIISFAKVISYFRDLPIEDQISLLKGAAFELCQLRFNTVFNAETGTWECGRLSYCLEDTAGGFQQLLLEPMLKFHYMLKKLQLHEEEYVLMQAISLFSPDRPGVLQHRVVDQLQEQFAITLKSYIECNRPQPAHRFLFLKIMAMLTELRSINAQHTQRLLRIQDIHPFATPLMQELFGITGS
Outline: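 Reporter HepG2 cells expressing PXR-Luc are cultured in charcoal-stripped FBS (5%), treated with compounds for 24 hr at 37 C, and assayed by ONE-Glo luminescence after 30 min at room temperature.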

[7] = target: Nuclear receptor subfamily 1 group I member 2 (Homo sapiens) (UniProt O75469); test: CYP3A4 induction through human pregnane X receptor (PXR) by small molecules, qHTS assay (AID 1346984); further: nearly all actives have a fitted effect of over 40% in size; further: potency means the concentration at half of the fitted maximal effect
Outline: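 Induction measured in HepG2-based DPX-2 cells co-expressing human PXR and a CYP3A4 promoter-driven luciferase. After a 24-hour compound exposure, cells received CYP3A4 luciferin substrate at 3uM final for 3 hours, and light output was then recorded.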

[8] = target: Cytochrome P450 2C19 (Homo sapiens) (UniProt P33261); test: Cytochrome P450 Family 2 Subfamily C Member 19 (CYP2C19) small molecule antagonists: luciferase reporter qHTS assay (AID 1671197); further: nearly all actives have a fitted effect of over 65% in size; further: potency means the concentration at half of the fitted maximal effect; on activity change, negative = inhibition: series mostly up to about 120 µM
Sequence of Cytochrome P450 2C19 (Homo sapiens) (P33261 whole entry, looked up): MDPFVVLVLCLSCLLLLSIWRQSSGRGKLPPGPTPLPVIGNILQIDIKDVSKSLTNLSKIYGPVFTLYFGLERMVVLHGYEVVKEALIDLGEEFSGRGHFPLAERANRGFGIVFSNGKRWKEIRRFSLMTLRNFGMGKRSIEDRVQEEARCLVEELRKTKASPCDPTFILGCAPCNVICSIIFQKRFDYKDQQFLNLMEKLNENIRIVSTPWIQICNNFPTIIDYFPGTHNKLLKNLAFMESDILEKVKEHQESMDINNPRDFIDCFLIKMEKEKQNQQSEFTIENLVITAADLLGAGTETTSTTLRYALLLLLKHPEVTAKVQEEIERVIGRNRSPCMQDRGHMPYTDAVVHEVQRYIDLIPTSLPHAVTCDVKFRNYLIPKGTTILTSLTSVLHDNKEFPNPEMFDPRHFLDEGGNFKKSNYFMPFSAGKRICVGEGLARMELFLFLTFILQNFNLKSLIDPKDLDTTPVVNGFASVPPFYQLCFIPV
Outline: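 P450-Glo CYP2C19 system: enzyme-substrate mix with compound 10 min at room temperature, then NADPH regeneration solution, 1 h at 37C. Proluciferin-to-luciferin conversion detected by luminescence after 20 min with detection reagent; ketoconazole as positive control.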

[9] = target: Cytochrome P450 2C9 (Homo sapiens) (UniProt P11712); test: Cytochrome P450 Family 2 Subfamily C Member 9 (CYP2C9) small molecule antagonists: luciferase reporter qHTS assay (AID 1671198); further: nearly all actives have a fitted effect of over 50% in size; further: potency means the concentration at half of the fitted maximal effect; on activity change, negative = inhibition: series mostly up to about 120 µM
Sequence of Cytochrome P450 2C9 (Homo sapiens) (P11712 whole entry, looked up): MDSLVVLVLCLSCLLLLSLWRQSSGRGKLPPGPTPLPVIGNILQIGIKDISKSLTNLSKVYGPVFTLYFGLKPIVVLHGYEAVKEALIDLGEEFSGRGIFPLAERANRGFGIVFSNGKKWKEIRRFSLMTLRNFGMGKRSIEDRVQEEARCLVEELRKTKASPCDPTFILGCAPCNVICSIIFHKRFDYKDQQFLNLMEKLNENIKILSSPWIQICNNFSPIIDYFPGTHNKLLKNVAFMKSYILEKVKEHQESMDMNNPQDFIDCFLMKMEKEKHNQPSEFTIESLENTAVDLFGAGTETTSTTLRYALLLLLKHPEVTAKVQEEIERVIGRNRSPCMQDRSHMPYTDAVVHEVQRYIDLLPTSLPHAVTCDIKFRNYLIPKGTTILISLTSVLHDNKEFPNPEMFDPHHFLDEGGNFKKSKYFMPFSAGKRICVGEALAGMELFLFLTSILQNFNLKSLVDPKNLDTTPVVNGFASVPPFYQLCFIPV
Outline: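 P450-Glo proluciferin substrate with CYP2C9 enzyme; 10 min RT preincubation, then NADPH regeneration 1 h at 37C; luciferin detection reagent 20 min RT, luminescence in relative luminescence units.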
On the % scale 0 is the no-effect control and ±100 the full control effect.

COC(=O)c1ccccc1C(=O)c1ccc(OCCN2CCCCC2)cc1
active: Potency [4] 15.5 µM
inactive: Potency [1] | outcome [2] | max activation [3] -0.568%

COP(=O)(OC)OC(c1ccc(Cl)cc1)P(=O)(OC)OC (centres undefined)
inactive: outcome [2] | Potency [5] | Potency [6] | max activation [3] 4.37% | Potency [7] | Potency [4] | Potency [8] | Potency [9]

CC(C)(C)c1n[nH]c(=S)n(N)c1=O
inactive: outcome [2] | Potency [5] | Potency [6] | Potency [4]

CCC(C)(CCC(C)C)C(=O)O (centres undefined)
inactive: Potency [1] | outcome [2] | Potency [6]
active: Potency [4] 28.3 µM | Potency [9] 35.6 µM

CCCC/C=C\CCCCCCCCCC=O
inactive: Potency [1] | outcome [2] | Potency [4]

Nc1ccc([N+](=O)[O-])c(N)c1
active: Potency [1] 53.1 µM | Potency [4] 7.76 µM
inactive: outcome [2]

COc1ccc(-c2cc(=O)c3c(O)cc(O[C@@H]4O[C@H](CO[C@@H]5O[C@@H](C)[C@H](O)[C@@H](O)[C@H]5O)[C@@H](O)[C@H](O)[C@H]4O)cc3o2)cc1O
inactive: outcome [2] | Potency [5] | Potency [6] | max activation [3] -2.2% | Potency [4]
active: Potency [7] 12.6 µM

Cc1ccc2ccc(Cl)cc2n1
inactive: Potency [1] | outcome [2] | Potency [6] | Potency [4] | Potency [9]

Cc1ccc(S(=O)(=O)O)c(C)c1
inactive: outcome [2] | Potency [5] | Potency [6] | Potency [4]

CCCOC(=O)C(C)O (centres undefined)
inactive: outcome [2] | Potency [5] | Potency [6] | Potency [4]

CCCCCCCCC1CCC(=O)O1 (centres undefined)
active: Potency [6] 30.6 µM | Potency [8] 56.4 µM
inactive: Potency [1] | outcome [2]

CCCCNc1ccc(C(=O)OCCN(C)C)cc1
inactive: Potency [1] | outcome [2] | max activation [3] -1.52%

CC(C)NCC(O)COc1cccc2[nH]ccc12 (centres undefined)
inactive: outcome [2] | Potency [5]

COc1ccc2c(c1OC)C(=O)O[C@@H]2[C@H]1c2c(cc3c(c2OC)OCO3)CCN1C
active: Potency [5] 15 µM | Potency [6] 11.9 µM | Potency [4] 11 µM | Potency [8] 1.38 µM | Potency [9] 0.871 µM
inactive: outcome [2] | max activation [3] 8.04% | Potency [7]

COC(=O)C1CC(=O)C(C(=O)OC)CC1=O (centres undefined)
inactive: activity change, negative = cytotoxicity [1] 8.06% [at 8.39 µM] | caspase-3/7 activation [2] 0.641% [at 8.39 µM] | activation [6] 2.25% [at 8.39 µM] | activity change, negative = inhibition [4] -3.24% [at 10.5 µM] | activity change, negative = inhibition [9] -7.95% [at 10.5 µM]

O=C(O)Cc1cn(-c2ccccc2)nc1-c1ccc(Cl)cc1
inactive: outcome [2] | Potency [5] | Potency [6] | max activation [3] -1.93% | Potency [7] | Potency [4]

O=C(OCC(O)CO)c1ccccc1Nc1ccnc2c(C(F)(F)F)cccc12 (centres undefined)
active: Potency [6] 26.6 µM | Potency [4] 30.9 µM | Potency [8] 0.347 µM | Potency [9] 9.77 µM
inactive: outcome [2] | Potency [5]

FC(F)(F)c1ccccc1-n1ccnc1
active: Potency [4] 2.19 µM
inactive: outcome [2] | Potency [5] | Potency [6]

CCOc1cc([N+](=O)[O-])c(OCC)cc1N1CCOCC1
active: Potency [6] 30.6 µM | Potency [9] 7.96 µM
inactive: outcome [2] | Potency [4] | Potency [8]

CN(C)CCOCCO
inactive: outcome [2] | Potency [5] | Potency [6] | Potency [4] | Potency [9]

CC(=O)Nc1ccc(S(=O)(=O)Nc2ccc([N+](=O)[O-])cc2)cc1
active: Potency [8] 15.5 µM | Potency [9] 13.8 µM
inactive: outcome [2] | Potency [6] | max activation [3] -3.2% | Potency [7] | Potency [4]

O=S(=O)(O)c1cc(O)c2ccc(Nc3ccccc3)cc2c1
inactive: outcome [2] | Potency [6]
active: Potency [8] 71 µM

CCCCOCCOC(=O)COc1nc(Cl)c(Cl)cc1Cl
inactive: outcome [2] | Potency [5] | Potency [9]
active: Potency [8] 31.7 µM

CC(COC(C)(C)C)OCCCO (centres undefined)
active: Potency [4] 63.3 µM
inactive: outcome [2] | Potency [5] | Potency [6] | Potency [9]

O=C1CC(c2ccc(Cl)cc2)CC(=O)N1
inactive: outcome [2] | Potency [5] | Potency [6] | Potency [4] | Potency [9]

CC1=C(C(=O)O)N2C(=O)[C@@H](NC(=O)[C@H](N)c3ccc(O)cc3)[C@H]2SC1
inactive: outcome [2] | Potency [5] | max activation [3] -3.3%

CCCCCCOc1ccccc1C(N)=O
inactive: outcome [2] | Potency [5] | max activation [3] 6.49% | Potency [4]
active: Potency [8] 17.4 µM | Potency [9] 8.71 µM

CCCCCCCCCC(C)=O
inactive: outcome [2] | Potency [5] | Potency [6] | Potency [8]

Cc1cc(Cl)c(C)cc1Cl
inactive: outcome [2] | Potency [5] | Potency [6] | Potency [4] | Potency [8] | Potency [9]

CC(=O)Nc1ccc(S(=O)(=O)Cl)cc1
inactive: outcome [2] | Potency [6] | Potency [4] | Potency [9]

O=P(O)(O)OP(=O)(O)O
inactive: outcome [2] | Potency [5] | max activation [3] 1.84%

CC(CO)c1ccccc1 (centres undefined)
inactive: outcome [2] | Potency [5] | Potency [6] | Potency [4] | Potency [8] | Potency [9]

CCCCCCCCCCCCCC
inactive: outcome [2] | Potency [6] | Potency [4] | Potency [8] | Potency [9]

CCc1ccc(C=O)cc1
inactive: outcome [2] | Potency [5] | Potency [6] | Potency [4] | Potency [9]

O=C(O)c1cc(Br)c(O)c(Br)c1
active: Potency [8] 7.96 µM
inactive: outcome [2] | Potency [5] | Potency [6]

Brc1ccc(-c2ccccc2)cc1
inactive: outcome [2] | Potency [6] | Potency [4] | Potency [8]

N[C@@H](CCC(=O)N[C@@H](CS)C(=O)NCC(=O)O)C(=O)O
inactive: caspase-3/7 activation [2] -0.229% [at 19 µM] | activity change, negative = cytotoxicity [5] -0.0408% [at 19 µM] | max activation [3] 3.38%

NS(=O)(=O)c1cc2c(cc1Cl)CN(C1CCCCC1)C2=O
active: Potency [6] 29.8 µM
inactive: outcome [2] | Potency [5] | Potency [4] | Potency [9]

CCCCCOC(=O)CCC
inactive: outcome [2] | Potency [6] | Potency [4] | Potency [8]

CCCN1C[C@H](CSC)C[C@@H]2c3cccc4[nH]cc(c34)C[C@H]21
inactive: outcome [2] | Potency [5] | Potency [6] | Potency [9]
active: Potency [4] 0.155 µM

C=Cc1ccccn1
inactive: outcome [2] | Potency [5] | Potency [6] | Potency [4] | Potency [9]

CCCCCCCCOS(=O)(=O)O
inactive: outcome [2] | Potency [5] | Potency [6] | Potency [4]
active: Potency [9] 28.3 µM

CC(N)C(=O)OC(C)(C)Cc1ccc(Cl)cc1 (centres undefined)
inactive: outcome [2] | Potency [5] | Potency [6]
active: Potency [4] 7.76 µM | Potency [8] 1.55 µM | Potency [9] 15.5 µM

Oc1ccccc1-c1nnco1
inactive: outcome [2] | Potency [5] | Potency [6] | Potency [4] | Potency [8] | Potency [9]

O=C(c1ccc(O)cc1)c1ccc(O)c(O)c1O
active: Potency [5] 54.7 µM | Potency [6] 13.7 µM | Potency [4] 40.1 µM | Potency [8] 40.1 µM
inactive: outcome [2] | Potency [9]

O=S(O)(O)=S
inactive: caspase-3/7 activation [2] 0.413% [at 8.39 µM] | activation [6] 4.46% [at 8.39 µM] | activity change, negative = inhibition [4] -0.0268% [at 10.5 µM] | activity change, negative = inhibition [8] -17.3% [at 10.5 µM] | activity change, negative = inhibition [9] -6.3% [at 10.5 µM]

Nc1cccc(O)c1
inactive: outcome [2] | Potency [5] | Potency [6]
active: Potency [8] 73.1 µM | Potency [9] 25.9 µM

CC(=O)OC(C)OC(=O)C(C)c1ccc(-c2ccccc2)c(F)c1 (centres undefined)
inactive: outcome [2] | Potency [6]

CN(C)C(=O)CNC(=O)Cc1ccccc1
inactive: outcome [2] | Potency [6] | Potency [4] | Potency [8] | Potency [9]

OCCC(F)(F)C(F)(F)C(F)(F)C(F)(F)C(F)(F)C(F)(F)C(F)(F)C(F)(F)F
inactive: outcome [2] | Potency [5] | Potency [6] | Potency [4] | Potency [9]

COc1ccc(OC)c(Cl)c1
inactive: outcome [2] | Potency [5] | Potency [6] | Potency [9]

OCCN(CCO)c1cccc(Cl)c1
inactive: outcome [2] | Potency [6] | Potency [4]
active: Potency [8] 31.7 µM

Cc1cccc(C)c1NC(=O)c1ccccc1C(=O)O
inactive: outcome [2] | Potency [6] | max activation [3] -1.88% | Potency [7] | Potency [4] | Potency [8]

CCCCOC(=O)c1ccccc1
inactive: outcome [2] | Potency [5] | Potency [6] | Potency [4] | Potency [9]

C#CC(C)N(C)C(=O)Nc1ccc(Cl)cc1 (centres undefined)
active: Potency [6] 61.1 µM | Potency [8] 8.93 µM | Potency [9] 4.47 µM
inactive: outcome [2] | Potency [5]

CC(C)=CCOC(=O)c1ccccc1
inactive: outcome [2] | Potency [6] | Potency [4] | Potency [8] | Potency [9]
